Experimental findings from the supplement of paper PMC11417369 are described below.

± gives the standard deviation of the averaged measurements. Whole data set: some 25,000 sequences, median “ln(normalized median fluorescence intensity)” near 10, cut for the highest 2% near 12. What follows is part of a selection rich in the highest values, with near analogues and random picks from the rest.

For this test, the system named is PfAP2-G AP2 domain (GST-tagged). Nature of the test: gcPBM binding intensity (ln(normalized median fluorescence intensity)); higher = stronger DNA binding. In outline: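 GST-tagged P. falciparum DNA-binding domains produced in E. coli were incubated for 1 h on an Agilent 4 × 180k array of primer-extended double-stranded 36-bp intergenic genomic probes with negative controls. Binding intensity is the highest Masliner-normalised natural-log median intensity across replicate spots of either probe orientation, with bound protein detected by Alexa488 anti-GST antibody at 488 nm.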
Consider “GATATATGTATAATAACGCACACTACAAAAATAAAA [CACACA_site2100]”, for which the “gcPBM binding intensity (ln)” value is 10.3 ± 0.33. For AATATATATATTTAAGTGCATAATATTGTAATATTA, the “gcPBM binding intensity (ln)” value came out at 9.91 ± 0.028. The same measure for “CATATATACGCATACACACACACACCCACACCCACA [CACACA_site1725]”: 10.6 ± 0.52; for “TATTATAATTTTATATGTACACATATATAAATATAT [XGTACX_site4054]”: 11.4 ± 1.1; for “TTATATGTTTTGTGTACACAATTTATTAAATTAATA [CACACA_site5645]”: 11.7 ± 0.88. As for “TTTTCAATATATATTTGTACTTTATTTTATGATATT [GTGCAC_negctrl_site732]”, the “gcPBM binding intensity (ln)” value amounted to 11.2 ± 0.75. Regarding “ATAACATACATAACAACACACAATATTTATATGTAT [CACACA_site210]”, the “gcPBM binding intensity (ln)” value came out at 9.85. For the sequence “TTTTTTTTTTTTTTGTGTACATATAATGCACATTAT [XGTACX_site6505]”, the “gcPBM binding intensity (ln)” value was found to be 11.4 ± 1. For the sequence “TTTTTTAACCTTTTATGTACACAATATTTAACATTT [XGTACX_site1170]”, the “gcPBM binding intensity (ln)” value is 11.6 ± 0.95. As for “ACTATTTTAAAAATATGTACATACGTTGTAATTTAA [XGTACX_site7999]”, the “gcPBM binding intensity (ln)” value turned out to be 11.4 ± 0.83. Take “ATGTGTTGGGAAAAGGCATGCACTTTTTTTTTTTTT [TGCATGCA_site707]”: the “gcPBM binding intensity (ln)” value was found to be 10.2 ± 0.11.

In the case of “TAGGGTAGTTATAATTGTACTTTTCTCCAAAAAAAA [XGTACX_site7321]”, the “gcPBM binding intensity (ln)” value was 11.3 ± 0.81.

Consider “ATTTTTTAAATGAGGCGTACACAAAAATATAATTAC [XGTACX_site7087]”, for which the “gcPBM binding intensity (ln)” value worked out at 11.7 ± 1.1.

As to “TTGCTGTATTTATTTTGTACACATTTGGCATTATAT [XGTACX_site3408]”, the “gcPBM binding intensity (ln)” value was found to be 11.2 ± 0.73. The same measure for “AAAATATATATATATATATATATATGTATACTCCTA [XGTACX_negctrl_site312]”: 10 ± 0.29; for “TGTCTGTGCGGGTGTACACATTTCATATTACCCAAT [CACACA_site5593]”: 11.8 ± 0.98. As to “TATATTTATAAGTGTACACATTATATAAATCCCTAT [CACACA_site6122]”, the “gcPBM binding intensity (ln)” value was found to be 11.7 ± 1.1. With “AATATGGTTATATATATATATATATATATATATATT [GTGCAC_negctrl_site566]”, the “gcPBM binding intensity (ln)” value was determined as 9.67 ± 0.071. In the case of “TAAATAAAAATACAGTGTACTTTTTTCTATTTAAAA [XGTACX_site3288]”, the “gcPBM binding intensity (ln)” value turned out to be 11.7 ± 1.2.

For “ATAATAATATTGTGTACACAATAATTTGTCAAATCA [CACACA_site6019]”, the “gcPBM binding intensity (ln)” value came to 11.7 ± 0.86. For the sequence “TTTATTTATTATTATGTACACACTATATTAAAACAT [CACACA_site700]”, the “gcPBM binding intensity (ln)” value worked out at 11.4 ± 0.87.

Regarding “TTAAAATTATAATACGTACACACCTTATCTTTTTGG [CACACA_site278]”, the “gcPBM binding intensity (ln)” value stood at 11.5 ± 0.86. Next, “ATAGCCAAAAATCATGCACACCTAAAAAAAAAAAAA [CACACA_site8826]”: 10.1 ± 0.6; “AATATATATTAATACACACACACATATATATATATA [CACACA_site3786]”: 10.3 ± 0.47; “ATAATTCCAAGAATTTCATATATCTGAATTTTAGGT [GTGCAC_negctrl_site283]”: 9.61 ± 0.2. Next, “TAATAAATAAGACACACACACATATATATATATTAT [CACACA_site1389]”: 10.01 ± 0.042. In the case of “TAAAAATAGTATACAACACACGAGGGAAAATAAAGT [CACACA_site3837]”, the “gcPBM binding intensity (ln)” value was 10.34 ± 0.099.

With “TTAAATACTAAAAAGTGTACACATACATAAAAAATT [XGTACX_site6261]”, the “gcPBM binding intensity (ln)” value came to 11.7 ± 0.92.

In the case of “AAAAATGAAAGGTGTACACATACAAACATAGAAAGA [CACACA_site5020]”, the “gcPBM binding intensity (ln)” value is 11.7 ± 0.94. For “TATATTTTTTTAAAAAGTACTTTGTATATATATATA [XGTACX_site1300]”, the “gcPBM binding intensity (ln)” value stood at 11.1 ± 0.83. Consider “GAGATATAAAAGTGTACACATATTGTTATCCATATT [CACACA_site5441]”, for which the “gcPBM binding intensity (ln)” value came out at 11.8 ± 1. Next, “TTTCGTAAACAAATTTGTACGTACAAATTTATAAAT [XGTACX_site8175]”: 11.7 ± 1.1; “TTTTTATTTTTGTAGTGTACTTTATTTTTTTTGTTT [XGTACX_site8887]”: 11.6 ± 0.91. For the sequence “TATTTTAATTTTTGTTGTACGCAAATGTGAGGGCAT [XGTACX_site4663]”, the “gcPBM binding intensity (ln)” value turned out to be 11.7 ± 1.2. Next, “ATGTGATAGAAGTACACACACATATGTATTTATAAT [CACACA_site5075]”: 11.7 ± 1.1; TGAAAATAATTATAGGTGCATAAACATACGGATCTT: 10.21 ± 0.021; “ACAGATATACATAAAAAAAAAATAATTTTACATATA [CACACA_negctrl_site929]”: 9.765 ± 0.049. Turning to “ACTTATAAAATAACATGTACAAATATTTATTATATA [XGTACX_site133]”, the “gcPBM binding intensity (ln)” value turned out to be 11 ± 0.54. Consider “ACCAAATTATCAAATGGTACACATAAAATAATAAAA [XGTACX_site865]”, for which the “gcPBM binding intensity (ln)” value is 11.3 ± 0.74.

With “ACAGAAAATAAAATTTGTACATATATAGAATAAAGA [XGTACX_site3014]”, the “gcPBM binding intensity (ln)” value is 10.8 ± 0.39.

Consider “AAGAATATTAATATAAATAAGTAAATAAATAAATAA [CACACA_negctrl_site417]”, for which the “gcPBM binding intensity (ln)” value came out at 9.78 ± 0.11. On to “CCGTATTCAAAAAGGAGTACACAATTATATGTTATA [XGTACX_site641]”, for which the “gcPBM binding intensity (ln)” value is 11.7 ± 1. Regarding “TATATTTTATAAAAAAGTACACATGAAAATGTATTT [XGTACX_site5889]”, the “gcPBM binding intensity (ln)” value was 11.5 ± 1.1. For the sequence “TATATATAAAAAAAAAGTACATATAATATAATATTT [XGTACX_site7902]”, the “gcPBM binding intensity (ln)” value was determined as 11.5 ± 1.
